Experimental data as given in PubChem BioAssay (NCATS).
Records with an inconclusive call do not appear. Unmarked numbers belong to inactive results. Calls of active or inactive are those of the source. Calls follow the shape of the dose curve; as a rule, active = well fitted cell-killing curve with a large enough effect; inconclusive = small, poorly fitted or top-dose-only effect; inactive = flat fitted curve, though single readings scatter. Square brackets hold non-standard residues; d marks the D form. Peptide text beside a SMILES is read from it. * marks the point of attachment. ξ: configuration not given here. Hexanoyl = CCCCCC(=O)*; ξL = CC(C)CC(N)C(=O)O

experiment: UWB1.289 Cancer Cell Toxicity qHTS against the NCATS CANVASS Library (AID 1347347); settings: UWB1.289 viability, CellTiter-Glo luminescence, 72 h; series mostly up to 38.3 µM; activity change, negative = cytotoxicity: at the top concentration; outcome: at the top concentration; also: nearly all actives have a fitted effect of over 60% in size
Method in brief: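 Viability was assessed by adding CellTiter-Glo reagent to treated cultures and reading luminescence after 15min at room temperature. Treatment lasted 72 h at 37 degrees C/5% CO2, using an 11-point series on 1000 cells/well.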
% is scaled to controls: 0 for no effect and ±100 for the full control effect; potency is read from the fitted curve at half-maximal effect.

Structure (SMILES)	activity change, negative = cytotoxicity	Potency	outcome
CC(=O)N[C@H](C)c1nc(/C=C/C=C/C(=O)CC2CC(=O)CC[C@]2(C)O)cs1 (some centres not stated)	2.88%		
CN1C(=O)C(=O)N2C(=C[C@]3(c4c[nH]c5ccccc45)c4ccccc4N[C@H]23)C1=O	1.09%		
CN1CC[C@]23c4ccccc4N[C@H]1[C@]21CCN(C)[C@H]3Nc2ccccc21	3.8%		
O=C1CC(c2ccc(O)cc2)Oc2ccccc21 (configuration not stated)		3.75 µM (active)	
COC1C(C)OC(OCC23C[C@@H]4[C@H](C)CC[C@H]4C4(C=O)CC2C=C(C(C)C)C34C(=O)O)[C@@H](O)[C@H]1O (some centres not stated)	-10.2%		
CN1CC[C@@]2([C@@]34CCN(C)[C@@H]3Nc3ccccc34)c3ccccc3N[C@@H]12			inactive
COc1ccc(-c2oc3cc(OC)cc(OC)c3c(=O)c2O)cc1		18.8 µM (active)	
CC[C@@H](C)[C@H]1NC(=O)C(CC(C)C)NC(=O)[C@@H](CC(C)C)NC(=O)[C@H](Cc2c[nH]c3ccccc23)NC(=O)CNC(=O)[C@@H](CC(N)=O)NC1=O (stereo partly drawn) (cyclo(GW[dL][ξL][dI][dN]))	3.27%		
Cc1cc(O)cc2c1C(=O)c1c(O)cc(O)cc1C2=O			inactive
C=C(Cl)[C@](Cl)(CBr)CC[C@@H](Br)C(C)(C)Cl		14.9 µM (active)	
C=C(C)C(=O)O[C@H]1C[C@@]2(C)OC(=CC2=O)/C(C)=C\[C@H]2OC(=O)C(=C)[C@H]12		9.41 µM (active)	
C=C[C@]1(C)CC[C@@H]([C@H](C)C(=O)CC=C(C)C)O1	2.2%		
CC[C@@H]1C[C@@]2(CC)OC(=O)[C@@]3(CC)[C@H](CC)[C@@H]1[C@@H]23	-0.911%		
[C-]#[N+][C@@]12C(=O)[C@@H]3[C@@H](O[C@@]4(C(=O)N(C)c5cccc1c54)C3(C)C)C(=O)[C@@]2(C)C=C	2.32%		
COC(=O)c1cccc2oc(-c3cccc4oc(-c5c(C)cccc5O)nc34)nc12		5.29 µM (active)	
C[C@@]12CCC[C@@](C)(C(=O)OP(=O)(O)OC[C@H]3O[C@@H](n4cnc5c(N)ncnc54)[C@H](O)[C@@H]3O)[C@H]1C[C@@H](O)[C@@]13C[C@@H](CC[C@@H]21)[C@](C)(O)C3	-3.52%		
CCC(C)=C1OC(=O)[C@H](C)[C@H](O)[C@H](Cc2cccnc2)NC(=O)C(NC(=O)c2ncccc2O)C(C)OC1=O (some centres not stated)	-1.54%		
C[C@@]12CCC[C@@](C)(C(=O)O)[C@H]1CC[C@@]13C[C@@H](CC[C@H]12)[C@](C)(O)C3	1.03%		
O=C1OC(CCO)c2cccc(O)c21 (configuration not stated)	6.92%		

Structure (SMILES)	activity change, negative = cytotoxicity	Potency	outcome
C=C1C[C@]23C=CC(=O)[C@@](C)(CCCC(C)C(=O)N[C@@H](CO)C(=O)O)[C@@H]2C[C@@H]1CC3 (some centres not stated)			inactive
COc1cc2ccc(=O)oc2c(O)c1O[C@@H]1O[C@H](CO)[C@@H](O)[C@H](O)[C@H]1O	3.15% [at 22.9 µM]		
C/C(=C\[C@@H](C)CC/C=C/CC/C=C/C(=O)O)[C@@H](O)[C@H](C)C(=O)CCCC1CC(=O)NC(=O)C1	2.89%		
CO[C@@H](C[C@@H](C)[C@@H](O)/C=C/C=C/CNC(=O)C(C)(C)[C@H](O)\C(C)=C/C=C\C=C\Cc1cnco1)[C@]1(O)[C@@H](C)C(=O)N(C)[C@@]12COC2=O	3.93%		
O=C1CC(c2ccc(O)cc2)Oc2cc(O)cc(O)c21 (configuration not stated)	1.89%		
CN1CC[C@@]23c4ccccc4N[C@@H]1[C@@]21CCN(C)[C@@H]3Nc2ccccc21	3.04%		
C[C@@]12CCC[C@@](C)(C(=O)O)[C@H]1C[C@@H](O)[C@@]13C[C@@H](CC[C@@H]21)[C@](C)(O)C3	3.5%		
O=Cc1ccc2n1C[C@]1(OC2)O[C@H](CO)[C@@H](O)[C@@H]1O	4%		
C=C[C@@]1(C)CC[C@@H]([C@H](C)C(C)=O)O1	3.38%		
C/C=C(/CO)C(=O)O[C@@H]1[C@H](O)[C@@H](C(=O)OC)O[C@@H]2C[C@H]3OC(n4cnc5c(N)ncnc54)[C@H](OC)[C@H]3O[C@@]12O (some centres not stated)	-6.24%		
C/C=C/[C@H]1[C@H]2C(=O)c3c(O)c(C)c(O)c(C)c3[C@]1(C(=O)O)C(=O)C=C2C	3.27%		
C[C@@]12C[C@@H](C[C@@H]3C(=O)O[C@@H](c4ccoc4)[C@H](OC(=O)c4ccccc4)[C@@H]31)OC2=O	-1.62%		
C=C1CCC2C(C)(C(=O)O)CCC(CC/C(C)=C/C(=O)NC(CCC(N)=O)C(=O)O)[C@@]2(C)C1 (some centres not stated)	9.36%		
C=C1[C@@]2(C)CC3C4(C)CCC(O)C(C)(C)C4CCC3(C)[C@]1(C(=O)OC)C(=O)C(C)(O)C2=O (some centres not stated)	-5.14%		
CC(C)=CCC[C@]1(C)[C@H]2CC(=O)[C@@]3(CO3)[C@@H]1C2			inactive
CCCCCC(=O)N[C@@H](CC(C)C)C(=O)N[C@H](C=O)CCC(=O)O (Hexanoyl-Leu-Glu-aldehyde)			inactive
COc1ccc([C@@H]2c3cc4c(cc3C(=O)C(C)C2C)OCO4)cc1OC (some centres not stated)	-24.6%		
CC1(C)CC[C@]2(CO)CC[C@]3(C)C(=CCC4[C@@]5(C)CC[C@H](O)C(C)(C)C5CC[C@]43C)C2C1 (some centres not stated)	3.17%		
